Shown are actives, neighbours in structure and some others; about 1.2% of the full set was active somewhere.
RGS8-Gao reg – RGS8-Galphao binding modulators, primary screen, biochemical, multiplexed bead flow cytometry; Guanine nucleotide-binding protein G(o) subunit alpha (Homo sapiens), P09471; AID 1423, 2008; 220,000 tested, 0.34% active; response (percent of control binding), % at 10 µM; actives lie on both sides; in the data active = response below about 60% or above about 140%; inactive = in between;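 also: Galphao activated as the GDP aluminium fluoride complex binding bead-coupled RGS8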
Target sequence (P09471 whole entry, looked up): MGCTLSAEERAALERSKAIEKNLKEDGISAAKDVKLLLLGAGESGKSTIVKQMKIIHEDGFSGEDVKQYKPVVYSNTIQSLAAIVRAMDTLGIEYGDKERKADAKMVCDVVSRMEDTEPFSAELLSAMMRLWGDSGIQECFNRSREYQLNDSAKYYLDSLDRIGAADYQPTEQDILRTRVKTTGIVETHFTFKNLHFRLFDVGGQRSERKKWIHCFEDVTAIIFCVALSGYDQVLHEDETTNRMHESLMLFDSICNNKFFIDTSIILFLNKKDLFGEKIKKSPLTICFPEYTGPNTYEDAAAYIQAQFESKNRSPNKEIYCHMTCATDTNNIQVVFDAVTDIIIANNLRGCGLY
RGS7-Gao reg – RGS7-Galphao binding modulators, primary screen, biochemical, multiplexed bead flow cytometry | Guanine nucleotide-binding protein G(o) subunit alpha (Homo sapiens), P09471 | actives lie on both sides | binding response (% of control), % at 10 µM | 220,000 tested, 0.35% active | AID 1439, 2008; in the data active = binding response below about 49% or above about 150%; inconclusive = no clear call, values can overlap the other calls; inactive = in between;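 also: fluorescent Galphao held in activated GDP-AlF4 state binding bead-coupled RGS7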
RGS4-Gao reg – modulators of RGS4 binding to Galphao, primary screen, biochemical, multiplexed bead flow cytometry. actives lie on both sides. binding response (% of control), % at 10 µM. 220,000 tested, 0.33% active; in the data active = binding response below about 49% or above about 150%; inactive = in between;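 also: fluorescent Galphao activated with aluminum fluoride binding bead-coupled RGS4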
RGS16-Gao – modulators of RGS16 binding to Galphao, primary screen, biochemical, human proteins, multiplexed bead flow cytometry | binding response (% of control), % at 10 µM | AID 1441, 2008 | Regulator of G-protein signaling 16 (Homo sapiens) + Guanine nucleotide-binding protein … | 220,000 tested, 0.38% active | bead-based flow cytometry RGS16-Galphao binding, fluorescence; actives lie on both sides;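 also: Galphao activated by GDP with aluminum fluoride before binding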
GSH bead fluor – compound fluorescence on glutathione beads, profiling panel, artefact control, biophysical, 488/530 nm, flow cytometry | GSH beads flow cytometry, compound fluorescence 488/530 nm; active compounds read high | 190,000 tested, 0.25% active | fluorescence (KMESF) at 10 µM; in the data active = fluorescence above about 89;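 also: glutathione beads carrying GST-tagged Bcl family fusion proteins plus one bare bead set; values are compound well signal with DMSO vehicle wells as background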
Avidin bead fluor – green autofluorescence of compounds with avidin beads – biophysical, 488/530 nm, flow cytometry, artefact control, profiling panel. 220,000 tested, 0.38% active. compound fluorescence 488/530 nm; active compounds read high. AID 1775, 2009. fluorescence (KMESF) at 10 µM; in the data active = fluorescence above about 47
RGS4-Gao HTS – modulators of RGS–Galpha-o binding, primary screen, biochemical, multiplexed beads, flow cytometry, RGS4/7/8/16/19; multiplexed bead flow cytometry; AID 1504, 2009; RGS4–Galpha-o binding response, % at 10 µM; shares compounds with RGS16-Gao; 1,600 tested, 99% active;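 also: fluorescently labeled Galpha-o bound to GDP with aluminium fluoride binding biotinylated RGS beads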
Biotin-avidin – disruption of biotin probe capture by avidin, counter-screen for RGS protein interaction modulators, biochemical, flow cytometry, bead-based; shares compounds with RGS16-Gao; streptavidin beads, fluorescein-biotin binding; inhibition, % at 10 µM; 1,700 tested, under 10 active;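 active = inhibition above 50%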;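 also: median green fluorescence of gated singlet beads compared with DMSO control wells; 0% = DMSO wells and 100% = complete loss of bead fluorescence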
RGS8-Gao single – RGS8-Galphao binding modulators, confirmation, biochemical, multiplexed bead flow cytometry, single concentration; bead-based flow cytometry RGS8-Galphao binding, fluorescence; actives lie on both sides; 1,700 tested, 3% active; AID 1836, 2009; binding response (% of control), % at 10 µM; shares compounds with RGS16-Gao; in the data active = binding response below about 72% or above about 130%; inactive = in between;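 also: Galphao activated as GDP AlF4 complex before binding bead RGS8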
RGS7-Gao single – RGS7-Galphao binding modulators, confirmation, biochemical, multiplexed bead flow cytometry, single concentration; shares compounds with RGS16-Gao; bead-based flow cytometry RGS7-Galphao binding; actives lie on both sides; response (percent of control binding), % at 10 µM; 1,700 tested, 7.8% active; in the data active = response below about 75% or above about 130%; inactive = in between;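 also: fluorescent Galphao activated with GDP and aluminum fluoride binding bead-coupled RGS7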
RGS16-Gao conf – modulators of RGS16-Galphao protein binding, confirmation, biochemical, single concentration, multiplexed bead flow cytometry; shares compounds with RGS16-Gao; bead-based flow cytometry; actives lie on both sides; response (% of control binding), % at 10 µM; 1,700 tested, 4% active; AID 1838, 2009; in the data active = response below about 74% or above about 130%; inactive = in between;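 also: Galphao activated as the GDP aluminium fluoride complex binding bead-coupled RGS16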
RGS4-Gao single – modulators of RGS4-Galphao protein binding, confirmation, biochemical, single concentration, multiplexed bead flow cytometry | shares compounds with RGS16-Gao | binding response (% of control), % at 10 µM | 1,700 tested, 4% active | actives lie on both sides | AID 1840, 2009; in the data active = binding response below about 74% or above about 130%; inactive = in between
RGS19-Gao conf – regulators of RGS19-Galphao binding, confirmation, biochemical, single point, multiplexed bead flow cytometry | response (percent of control binding), % at 10 µM | AID 1841, 2009 | 1,700 tested, 5% active | bead-based flow cytometry RGS19-Galphao binding; actives lie on both sides | shares compounds with RGS16-Gao; in the data active = response below about 50% or above about 160%; inactive = in between;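 also: 100% = no compound control and 0% = blank background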
Target sequence (P09471 whole entry, looked up): as above
Target sequence (P49795 whole entry, looked up): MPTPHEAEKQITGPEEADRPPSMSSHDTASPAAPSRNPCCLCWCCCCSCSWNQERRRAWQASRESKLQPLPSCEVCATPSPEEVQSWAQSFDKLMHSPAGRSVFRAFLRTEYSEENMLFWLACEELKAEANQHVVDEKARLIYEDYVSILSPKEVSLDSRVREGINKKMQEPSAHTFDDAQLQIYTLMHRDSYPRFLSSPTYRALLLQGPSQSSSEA
* hit, by the source's call; u = inconclusive; x = not tested or not shown; [ ] = dose if it differs, or a comment. Unless noted, no rule for the calls is given here.

SMILES | RGS8-Gao reg | RGS7-Gao reg | RGS4-Gao reg | RGS16-Gao | GSH bead fluor | Avidin bead fluor | Biotin-avidin | RGS8-Gao single | RGS7-Gao single | RGS16-Gao conf | RGS4-Gao single | RGS19-Gao conf | others
CCn1c(C)c(C(C)=O)cc(C#N)c1=O | 100 | 103 | 104 | 101 | 20 | 11 | x | x | x | x | x | x
CCOCCCNC(=O)/C(C#N)=C/c1ccc(-c2ccc(S(=O)(=O)N3CCOCC3)cc2)o1 | 75 | 93 | 93 | 19 | 22 | 11 | x | x | x | x | x | x
Cc1cc(C)cc(N(CC(=O)NCCSCc2ccccc2)S(C)(=O)=O)c1 | 104 | 180*[activator] | 119 | 108 | 10 | 77* | 0 | 100 | 47* | 82 | 60* | 48* | RGS4-Gao HTS=119*
CCOC(=O)c1oc2cccc(OCC(O)CNC(C)C)c2c1C (centres undefined) | 125 | 184*[activator] | 204*[activator] | 231*[activator] | 31 | 127* | 2 | 99 | 93 | 93 | 94 | 96
CCCCCNCc1ccc(OCc2ccc(Cl)nc2)c(OC)c1 | 132 | 125 | 116 | 266*[activator] | 10 | 25 | -2 | 102 | 95 | 103 | 101 | 113 | RGS4-Gao HTS=116*
O=C(Nc1cccc2ncccc12)c1cccc(F)c1 | 96 | 93 | 88 | 97 | 7 | 12 | x | x | x | x | x | x
CC(=O)c1ccc(N2CCN(C(=O)Nc3cccc(F)c3)CC2)cc1 | 97 | u | 100 | 95 | 14 | 13 | x | x | x | x | x | x
C[n+]1cccc(C(=O)NCC2CCCO2)c1 (centres undefined) | 147*[activator] | 112 | 117 | 308*[activator] | 12 | 6 | 0 | 99 | 101 | 100 | 101 | 98 | RGS4-Gao HTS=117*
O=C(COc1ccccc1C(=O)N/N=C\c1ccc(O)c(O)c1)N/N=C/c1ccc(O)c(O)c1 | 37* | 14* | 17* | 16* | 4 | 4 | -4 | 61* | 21* | 60* | 54* | 53
COc1cccc(-c2cnc(NCc3cc(Cl)ccc3O)n2C)c1 | 114 | 160*[activator] | 117 | 145 | 21 | 55* | x | x | x | x | x | x | RGS4-Gao HTS=117*
CCCCCCc1cc2cc(-c3nnc(-c4ccccc4OC)o3)c(=O)oc2cc1O | 102 | 93 | 88 | 109 | 248* | 5 | x | x | x | x | x | x
O=S(=O)(c1ccc(F)cc1)N1CCN(c2ncnc3c2cnn3-c2ccccc2)CC1 | 142*[activator] | 122 | 129 | 301 | 14 | 13 | 0 | 96 | 89 | 95 | 95 | 107 | RGS4-Gao HTS=129*
Cc1cc(N2CCN(c3nnnn3-c3ccccc3)CC2)n2ncnc2n1 | 140*[activator] | 120 | 131 | 554 | 31 | 3 | 0 | 95 | 85 | 95 | 90 | 111 | RGS4-Gao HTS=131*
CC(C)(C)c1ccc(C(=O)NC(Cc2ccccc2)C(=O)O)cc1 (centres undefined) | 101 | 98 | 102 | 99 | 10 | 9 | x | x | x | x | x | x
CCOC(=O)c1[nH]ncc1CN1CCCC(C(=O)c2ccc(C(C)(C)C)cc2)C1 (centres undefined) | 140*[activator] | 112 | 114 | 223 | 12 | 12 | -3 | 105 | 108 | 105 | 105 | 84 | RGS4-Gao HTS=114*
N#Cc1c(C(F)(F)F)cc(C2CC2)[nH]c1=O | 93 | 184*[activator] | 109 | 106 | 23 | 85* | 1 | 91 | 91 | 92 | 90 | 79 | RGS4-Gao HTS=109*
COc1c(Cl)cc(Cl)cc1C(=O)Nc1ccc(C(=O)O)cc1 | 89 | 100 | 99 | 62 | 9 | 1 | x | x | x | x | x | x
COc1ccc(NC(=S)N2CCCC2)cc1OC | 99 | 105 | 102 | 100 | 13 | 11 | x | x | x | x | x | x
CC(C(=O)c1ccc(-c2ccccc2)cc1)[n+]1cccc(NC(=O)c2ccccc2)c1 (centres undefined) | x | x | x | x | x | x | 3 | 106 | 111 | 102 | 108 | 84
Cc1nc2ccccc2c(=O)n1NC(=O)c1cccnc1Cl | 101 | 96 | 101 | 97 | 11 | 6 | x | x | x | x | x | x
CNC(=S)N1CCC(NC(=O)C(Cc2ccccc2)NC(C)=O)CC1 (centres undefined) | 103 | 106 | 104 | 105 | 19 | 10 | x | x | x | x | x | x
O=C(CSc1nc2ccc(Cl)cc2[nH]1)c1cccs1 | 96 | u | 97 | 98 | x | 8 | x | x | x | x | x | x
Nc1c(Cl)cc(Cl)cc1C(=O)OCC(=O)N1CCCC1 | 14* | 9.7* | 11* | 4.0* | 43 | -4 | 0 | 108 | 109 | 105 | 107 | 110
Cc1ccc(/C=N/N=C2/NC(=O)C(CC(=O)N3CCOCC3)S2)cc1 (centres undefined) | 99 | 106 | 101 | 105 | 23 | 10 | x | x | x | x | x | x
O=C(COC(=O)c1ccc2c(c1)OCO2)NCc1ccc2c(c1)OCO2 | 103 | 113 | 124 | 126 | 14 | 7 | x | x | x | x | x | x
CC[C@H](CO)NCCN[C@H](CC)CO | 96 | 100 | 98 | 93 | 22 | 12 | x | x | x | x | x | x
O=C(NC(Cc1ccccc1)C(=O)NCc1ccccn1)c1ccco1 (centres undefined) | x | x | x | x | 29 | x | -1 | 100 | 100 | 101 | 101 | 81

Screening data: PubChem BioAssay, NMMLSC
